Sampled rows, rich in hits. Any-hit rate of the full collection: about 3.1%.
Rin1 Abl inh = inhibitors of human Rin1-Abl protein interaction. actives 0.4% (n = 360,000). TR-FRET Rin1/Abl binding, biochemical. AID 588664. inhibition, % at 7.35 µM. P00519+Q13671; in the data active means inhibition above about 5%, passing the limit was not always enough
E coli Lon inh = inhibitors of E. coli Lon protease. purified E. coli Lon protease, fluorescence polarization. inhibition, % at 7.94 µM. actives 0.42% (n = 360,000); in the data active means inhibition above about 13%, passing the limit was not always enough;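 further: 0% = enzyme with probe and DMSO and 100% = no enzyme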
PAFAH1B3 inh = inhibitors of human PAFAH1B3. Q15102. recombinant PAFAH1B3, FP-rhodamine probe, fluorescence polarization. inhibition, % at 3.39 µM. actives 0.28% (n = 340,000);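 active means inhibition above the screen-wide average of all tested compounds plus 3 SD, cut at about 25% in these data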;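 further: 0% = enzyme with DMSO only and 100% = wells lacking PAFAH1B3 protein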
Target sequence (Q15102 whole entry, looked up): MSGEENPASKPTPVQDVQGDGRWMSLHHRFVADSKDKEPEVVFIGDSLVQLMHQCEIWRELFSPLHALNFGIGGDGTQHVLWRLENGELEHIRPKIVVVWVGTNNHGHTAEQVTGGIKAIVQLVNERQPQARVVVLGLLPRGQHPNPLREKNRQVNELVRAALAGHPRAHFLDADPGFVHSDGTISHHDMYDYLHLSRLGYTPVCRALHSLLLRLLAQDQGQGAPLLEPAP
pPAFAH FP inh = inhibitors of human plasma PAF acetylhydrolase (pPAFAH); recombinant pPAFAH, FP-rhodamine probe fluorescence polarization; actives 1.5% (n = 330,000); inhibition, % at 3.39 µM; Q13093;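 active means inhibition above the mean inhibition across the screen plus 3 SD, cut at about 25% in these data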;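 further: inhibitors block binding of the rhodamine activity-based probe so polarization drops; 0% = enzyme with DMSO and 100% = wells lacking pPAFAH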
PAFAH1B2 inh = inhibitors of human PAFAH1B2 | recombinant PAFAH1B2, FP-rhodamine activity probe, fluorescence polarization | inhibition, % at 3.39 µM | actives 1.2% (n = 340,000) | AID 492953;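 active means inhibition above the mean of all tested compounds plus 3 SD, cut at about 24% in these data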;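 further: 0% = enzyme with DMSO and 100% = wells lacking PAFAH1B2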
Target sequence (P68402 whole entry, looked up): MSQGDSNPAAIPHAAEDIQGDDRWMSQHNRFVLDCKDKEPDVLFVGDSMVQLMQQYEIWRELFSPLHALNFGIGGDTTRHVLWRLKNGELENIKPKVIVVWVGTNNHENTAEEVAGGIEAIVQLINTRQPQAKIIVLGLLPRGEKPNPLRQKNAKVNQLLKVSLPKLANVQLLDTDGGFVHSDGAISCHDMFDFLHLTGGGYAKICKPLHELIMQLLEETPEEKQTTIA
PAFAH2 inh = inhibitors of human PAFAH2. recombinant PAFAH2, FP-rhodamine activity probe, fluorescence polarization. inhibition, % at 3.39 µM. actives 0.99% (n = 340,000);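 active means inhibition above the mean over all tested compounds plus 3 SD, cut at about 30% in these data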;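 further: inhibitors block probe labeling of enzyme so polarization drops; 0% = enzyme with DMSO and 100% = wells lacking PAFAH2 protein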
Rin1 Abl conf = confirmation of inhibitors of human Rin1-Abl interaction; shares compounds with Rin1 Abl inh; TR-FRET Rin1-Abl binding, purified proteins; inhibition, % at 7.35 µM; actives 49% (n = 1,300); AID 602124; in the data active means inhibition above about 6.5%
GFP quench-1 = counter-screen for Rin1-Abl inhibitors: GFP fluorescence quenchers; shares compounds with Rin1 Abl inh; inhibitors/quenchers counterscreen; inhibition, % at 6.75 µM; actives 8.5% (n = 1,300); AID 602125; in the data active means inhibition above about 6.5%;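 further: ABL1-eGFP fusion protein alone without its partner RIN1-SBP; 0% = protein with vehicle and 100% = wells lacking protein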
GFP quench DR = counter-screen for Rin1-Abl inhibitors: GFP quenchers, dose response | IC50, µM | AID 602182 | shares compounds with Rin1 Abl inh | GFP fluorescence interference/quenching counterscreen | 230 tested, under 10 active;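 further: ABL1-eGFP fusion protein alone without its RIN1 binding partner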
GFP quench-2 = counter-screen for Rin1-Abl interaction inhibitors: GFP fluorescence quenching. GFP fluorescence quenching counterscreen, biochemical. shares compounds with Rin1 Abl inh. AID 602397. 25 tested, under 10 active. IC50, µM
* hit, by the source's call; / = not tested or not shown. Unless noted, how the calls were made is not given here.

SMILES | Rin1 Abl inh | E coli Lon inh | PAFAH1B3 inh | pPAFAH FP inh | PAFAH1B2 inh | PAFAH2 inh | Rin1 Abl conf | GFP quench-1 | others
CCOc1cc(C2C(C#N)=C(N)OC(C)=C2C(C)=O)c(Br)c(Br)c1OC(C)C (configuration not stated) | -4.6 | -5.1 | 10.2 | 7.3 | 10.7 | 5.1 | / | /
COc1cccc2c3cccc(OC)c3c3[nH]cnc3c12 | 33.2* | -16.5 | 10.3 | / | 4.7 | -0.8 | 28.5* | 0.5 | GFP quench DR=>67.6
COc1ccc(C(C[N+](=O)[O-])c2c(C)[nH]n(-c3ccccc3)c2=O)cc1 (configuration not stated) | 10.5* | -0.3 | 5.3 | -0.7 | 9.5 | 1.5 | 6.6* | -1.8
CC1=CC(C)(C)[N+](C)(C)c2ccc(C)cc21 | 10.1* | 2.9 | -3.7 | -8.9 | 7.9 | 6.8 | -0.9 | 0.1
O=C(NCCCN1CCOCC1)c1c(-c2ccccc2)oc2c1C(OCCCCCO)CCC2 (configuration not stated) | / | -7.9 | / | / | / | / | / | /
Cc1ccc(S(=O)(=O)C2(C(=O)NC3CCCCC3)CC2)cc1 | 15.8* | -2.6 | 7.0 | 5.1 | 1.9 | 2.2 | 0.4 | 0.9
CC(C)(C)c1nnc(NS(C)(=O)=O)s1 | 9.9* | -2.5 | 5.5 | -4.8 | -1.5 | -2.6 | 1.0 | 0.6
COc1ccc2cc(CO)c3cc(OC)c(OC)cc3c2c1 | -2.8 | 2.5 | 8.7 | 8.3 | 1.8 | 1.8 | / | /
CCc1nnc(NC(=O)CSc2nnc(CNC(=O)c3cc(OC)c(OC)c(OC)c3)o2)s1 | 8.2* | 4.2 | 5.7 | 2.9 | 0.6 | 9.1 | -1.3 | 0.1
Cc1nc(SCC(=O)N2CC(C)OC(C)C2)nc(C)c1C (configuration not stated) | 8.3* | 1.1 | -5.4 | 4.0 | 0.6 | -3.8 | 9.5* | 0.1
CS/C(=N\S(=O)(=O)c1cccs1)Nc1ccc(F)c(Cl)c1 | 5.0* | -5.5 | 1.7 | 1.0 | 10.0 | 3.4 | -3.0 | 1.4
O=c1c2cc(NC(=S)N3CCCCC3)ccc2nc2n1CCCCC2 | -2.0 | -6.1 | 3.5 | 7.2 | 3.7 | 5.3 | / | /
O=S(=O)(c1ccc(Cl)cc1)N1CCC2(CC1)OCCO2 | 12.4* | -5.4 | -0.5 | 1.7 | 22.6 | -0.1 | 0.2 | -1.9
COc1cc(CCC(=O)OCC(=O)Nc2ccc(C)cc2Br)cc(OC)c1OC | 1.9 | -5.8 | 6.0 | 5.9 | -1.0 | 6.8 | / | /
COc1ccccc1NC1=C(NC(C)=O)C(=O)c2ccccc2C1=O | -19.4 | -0.3 | 1.3 | / | -2.6 | 1.9 | / | /
COc1ccc(S(=O)(=O)N2CCN(Cc3ccco3)CC2)cc1 | 0.1 | -3.1 | 6.3 | -1.1 | 2.3 | -10.9 | / | /
O=C(Cc1ccc(NC(=O)C2CCN(C(=O)C3CCCC3)CC2)cc1)Nc1ccc(C(=O)N2CCOCC2)cc1 | 66.6* | -0.4 | 11.9 | / | 5.7 | 3.4 | 70.0* | -0.6 | GFP quench DR=>67.5;GFP quench-2=>67.5
CC1=NOC(=O)/C1=C\c1ccc(-c2ccc(Br)cc2)o1 | -1.2 | -7.4 | 17.7 | / | 10.7 | 24.1 | / | /
Cc1cc(C)n2nnnc2n1 | 0.0 | -2.3 | 2.0 | 1.6 | 1.0 | -1.9 | / | /
O=C1CNC(=O)N1CC(O)Cn1c2ccccc2c2ccccc21 (configuration not stated) | 23.6* | -6.7 | -10.4 | 3.1 | 2.7 | 7.8 | 28.0* | -1.0 | GFP quench DR=>67.5
COc1ccc(C2=CSC3=NCCN23)cc1Br | -3.1 | 4.5 | / | 5.8 | / | / | / | /
COc1cc(OC)cc(C(=O)Nc2ccc(S(=O)(=O)Nc3ncccn3)cc2)c1 | -0.7 | 6.2 | 8.7 | 0.8 | 0.3 | 5.5 | / | /
COc1ccc(OC)c(S(=O)(=O)N2CCCC2C(=O)NC(C)c2ccccc2)c1 (configuration not stated) | -1.1 | -2.3 | -0.9 | -1.1 | 1.0 | -3.7 | / | /
COc1cc(-c2nnc(SCC(=O)Nc3ccc(C(=O)O)cc3)o2)cc(OC)c1OC | 5.2 | -1.0 | 2.5 | 2.9 | -0.5 | -1.3 | / | /
CCOC(=O)C1CCN(C(=O)Nc2ccc(NC(=O)C3CCN(C(=O)OCC)CC3)cc2)CC1 | 13.6* | -1.0 | 16.9 | -4.5 | -6.0 | 1.6 | 10.7* | -0.2
SMILES | Rin1 Abl inh | E coli Lon inh | PAFAH1B3 inh | pPAFAH FP inh | PAFAH1B2 inh | PAFAH2 inh | Rin1 Abl conf | GFP quench-1 | others
Cc1ccc(C(=O)N[C@H](C(=O)Nc2cc(Cl)cc(Cl)c2)C(C)C)cc1 | 5.8* | -1.7 | 4.3 | 2.0 | 4.7 | 1.4 | -1.0 | -1.0
CC1=CC(C)(C)N(S(=O)(=O)c2ccc(C)cc2)c2ccc(C)cc21 | -4.4 | -12.3 | 2.1 | 1.8 | 2.0 | -1.5 | / | /
Cc1[nH]n(-c2ccccc2)c(=O)c1C(c1ccc(O)c([N+](=O)[O-])c1)c1c(C)[nH]n(-c2ccccc2)c1=O | 12.7* | -14.8 | 8.4 | 1.2 | 0.2 | 1.5 | -3.9 | 4.1
CCCCOC(=O)c1ccc(NC(=O)CN2C(=O)NC3(CCCCCC3)C2=O)cc1 | 11.8* | -1.8 | 2.9 | 12.5 | -1.0 | -6.5 | 10.1* | 0.6
CC(Oc1cc2oc(=O)c3c(c2cc1Cl)CCC3)C(=O)NCc1ccccn1 (configuration not stated) | -1.4 | 5.2 | 1.8 | 3.7 | -3.4 | 9.0 | / | /
CC1=NN(c2ccccc2)C(=O)/C1=C/c1cccc(C)c1 | 9.4* | 0.3 | 2.1 | 1.3 | 4.3 | 16.8 | 1.0 | 1.9
COc1cccc(N(CC(=O)NCC2CCCO2)C(=O)CNS(=O)(=O)c2ccccc2)c1 (configuration not stated) | 9.8* | -5.0 | 2.8 | 4.2 | 8.2 | 3.3 | -1.1 | -0.7
N=C1C(c2nc3ccccc3s2)=C(O)CN1Cc1ccccc1 | -5.9 | 6.8 | 11.8 | 3.6 | 0.0 | 4.3 | / | /
CN(C(=O)c1ccc2c(=O)n3c(nc2c1)CCCCC3)c1cccc(Cl)c1 | 2.5 | 5.8 | -5.5 | 3.7 | 1.5 | -7.7 | / | /
CC(=O)c1ccc(NC(=O)CSc2nnc(C3CC3)n2C2CC2)cc1 | 0.8 | -0.2 | 1.2 | 3.4 | 3.3 | -2.7 | / | /
Cc1ccc(N2C(=O)CCC2=O)c(C)c1 | -3.6 | 7.3 | -2.8 | 0.5 | 1.1 | 2.3 | / | /
CCN(CC)c1cc(-c2ccccc2)ncn1 | 7.6* | -8.1 | 1.9 | 5.8 | 1.3 | -0.9 | 1.3 | -0.8
COc1ccc(CCNC(=O)CSc2nc3c(c(=O)n(C)c(=O)n3C)n2C(C)C)cc1OC | 1.7 | 1.4 | -0.3 | -8.1 | -1.5 | 4.2 | / | /
Cc1nc(C(F)(F)F)ccc1C(=O)N1CCC1(C)C(=O)NCc1cccs1 (configuration not stated) | -4.1 | 2.7 | / | / | / | / | / | /

Screening results as filed in PubChem BioAssay.
